# Laboratory results reported in PubChem BioAssay (NCI).
# This is part of a sample that, as a whole, favours compounds with a hit. Of some 83,000 tested, about 20% had one in any assay.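 Cells were grown in 96-well plates and exposed to the test compound at a single concentration for 48 hours; results are reported as percent growth, with values below 10 considered active.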 Unmarked numbers belong to inactive results. Active and inactive are the calls of the source.
# Tests used:
# Test in all cases: NCI-60 one-dose screen, 48 h (100 = growth as untreated, 0 = no growth, -100 = all killed)
# Settings in all cases: 10 µM unless noted
# SR leukemia = test system: SR leukemia
# RPMI-8226 leukemia = test system: RPMI-8226 leukemia
# OVCAR-8 ovarian = test system: OVCAR-8 ovarian
# OVCAR-5 ovarian = test system: OVCAR-5 ovarian
# OVCAR-4 ovarian = test system: OVCAR-4 ovarian
# SK-OV-3 ovarian = test system: SK-OV-3 ovarian
# IGROV1 ovarian = test system: IGROV1 ovarian
# OVCAR-3 ovarian = test system: OVCAR-3 ovarian
# HS 578T breast = test system: HS 578T breast
# NCI/ADR-RES ovarian = test system: NCI/ADR-RES ovarian
Structure (SMILES),growth (SR leukemia),growth (RPMI-8226 leukemia),growth (OVCAR-8 ovarian),growth (OVCAR-5 ovarian),growth (OVCAR-4 ovarian),growth (SK-OV-3 ovarian),growth (IGROV1 ovarian),growth (OVCAR-3 ovarian),growth (HS 578T breast),growth (NCI/ADR-RES ovarian)
FC(F)(F)c1[nH]ncc1-c1nc2ccc3[nH]ncc3c2c2c1CCCC2,-16.6% (active),12.3%,13.7%,9.73% (active),45.8%,-3.29% (active),-8.57% (active),9.88% (active),-3.07% (active),53.7%
CCN(CC)CCOc1ccc2ccc(=O)oc2c1,-3.51% (active),-4.27% (active),98.8%,96%,101%,92.9%,109%,115%,109%,101%
CCN1C(=O)N(c2ccccc2)C2NC(=S)N(/N=C/C=C/c3ccccc3OC)C21 (stereo not given),17.4%,14.7%,9.48% (active),27.8%,45.5%,31.6%,3.96% (active),4.35% (active),20.2%,6.95% (active)
COc1ccc(Cl)cc1Nc1nc(C(F)(F)F)ccc1C(=O)N/N=C/c1ccc([N+](=O)[O-])cc1,0.718% (active),-49.7% (active),9.77% (active),4.96% (active),-12.1% (active),14.5%,-0.273% (active),-1% (active),3.18% (active),2.09% (active)
NC(=O)c1ccccc1OCC(=O)Nc1ccc(Cl)c(Cl)c1,71.4%,66.5%,91.9%,119%,96.5%,96.9%,84.2%,95.4%,98.7%,107%
c1cc(OCCCCCOc2cccc(-c3nc4ccccc4[nH]3)c2)cc(-c2nc3ccccc3[nH]2)c1,-24.8% (active),-47.1% (active),15.7%,1.07% (active),8.16% (active),23.9%,10.8%,16.8%,25.3%,0.274% (active)
CCOC(=O)CNC1=C(Cl)C(=O)N(Cc2ccc(Cl)cc2)C1=O,105%,96.6%,100%,96.2%,101%,99.6%,97.9%,105%,101%,104%
CCCCCc1ccc(S(=O)(=O)Nc2cc(-c3csc(NC(C)=O)n3)ccc2N2CCN(C)CC2)cc1,14.1%,-28.7% (active),70.1%,85.3%,66%,92.6%,62.1%,75.6%,67.3%,61.2%
CCOC(=O)c1cn2ncnc(Oc3ccc(NC(=O)NC4CC4)c(Cl)c3)c2c1C,77.5%,61.3%,98.6%,108%,53.2%,111%,87.6%,107%,100%,90.3%
C[C@@H]1NC(=O)[C@H](Cc2ccccc2)N(Cc2cccnc2)C1=O,96.9%,105%,102%,96.7%,102%,99.2%,107%,110%,94.3%,104%
COc1cc(Cc2cc(OC)c(O)c(OC)c2)cc(OC)c1O,28%,92.7%,100%,112%,107%,98.3%,91.6%,96.2%,92.3%,52.8%
Clc1ccc(-c2nc(C(Cl)Cl)nc3cc(-c4ccccc4)nn23)cc1,10.4%,38.5%,29.8%,17%,-7.63% (active),18.6%,54.8%,-10.2% (active),-4.46% (active),19.7%
O=C1/C(=C/c2ccccn2)SC(=S)N1N1CCOCC1,108%,105%,98.9%,97.9%,107%,101%,94.1%,99.5%,96.7%,104%
